From PubChem BioAssay (NCI) come the findings set out here.

Each structure is given as a SMILES string. Compounds without any hit were thinned out: in the full panel of roughly 83,000, 20% have a hit.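 Percent growth is the endpoint: 0 to 100 indicates growth inhibition (40 means 60% inhibition), 0 means no net growth, and negative values indicate cell death.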 Values without a mark were called inactive. The source made the active and inactive calls.

The experiment concerns SR leukemia. As to the kind of experiment: NCI-60 one-dose screen, 48 h (100 = growth as untreated, 0 = no growth, -100 = all killed). Particulars: 10 µM unless noted. The method, then:
Growth inhibition of the SR human tumor cell line is measured as a screen for anti-cancer activity. Cells are grown in 96 well plates and exposed to the test compound for 48 hours. Compounds are tested at a single concentration, which is 10^-5 M for most compounds. The reported endpoint is percent growth (GI% or GIPRCNT), where numbers from 0 - 100% represent growth inhibition, and numbers from -100% - 0 represent cell death. For example, a value of 40 represents 60% growth inhibition. A value of 0 means no net growth occurred over the course of the experiment. A value of -40 indicates 40% of cells at the beginning of the experiment died by the end of the experiment. A value of -100 means all cells are dead at the end of the experiment.
NCI-60 Human Tumor Cell Lines Screen was performed using the standard one-dose NCI protocol, which is described in more detail at https://dtp.cancer.gov/discovery_development/nci-60/default.htm.
Compounds with GIPRCNT values below 10 were considered active. Activity score was based on GIPRCNT using the following formula: […]
Score is 0 for GIPRCNT values of 100 or above, 50 for GIPRCNT values of 0, and 100 for GIPRCNT values of -100.
With `Oc1ccc(Cl)cc1C(c1cc(Cl)ccc1O)C(Cl)(Cl)Cl`, the growth was -25.2% (active).

With `CC1(C)N=c2cc3c(cc2N1c1ccc(Cl)cc1)=Nc1ccccc1N3c1ccc(Cl)cc1`, the growth is -41.9% (active).

Consider `Cc1cc(C(N)=O)cc(C)c1C(=O)OCCCl`, for which the growth was 89.6%.

As for `N=C1C=C(N)C(=O)c2ccccc21`, the growth was 1.77% (active).

Take `N#CC(I)CS(=O)(=O)c1ccccc1` (stereo not given): the growth is 109%.

For `CCOC(=O)C1=NN(c2ccccc2)C(=O)/C1=C\N1C(=O)/C(=C/c2cccc(O)c2)SC1=S`, the growth was 83.3%.

`Cc1ccc2cccc(OC(=O)Nc3cccc(C(F)(F)F)c3)c2n1`: the growth is 36.9%.

On to `CN(C)c1ccc(C(=C2C=CC(=[N+](C)C)C=C2)c2ccc(N(C)C)cc2)cc1`, for which the growth is -14.3% (active).

For the molecule `CCOc1ccc2c(c1)/C(=C\C=C\C1CC(C)C3CC(OCC)CCC3N1CC)CC(C)N2CC` (stereo not given), the growth was -47.6% (active).

For `Cc1nnc(N/N=C/c2ccc([N+](=O)[O-])o2)[nH]c1=O`, the growth is 8.26% (active).

Regarding `Oc1ccc2c(c1)CCc1ccccc1-2`, the growth is 104%.

Consider `Cc1cc(C)c(C#N)c(Sc2nc(C)c([N+](=O)[O-])c(C)c2C#N)n1`, for which the growth was 22.7%.

As to `N=C(N)Sc1cccc[n+]1[O-]`, the growth was 4.61% (active).

As for `O=C1C=CC(=O)N1c1ccc(O)cc1`, the growth was 91.7%.

`Nc1cc(-c2ccccc2)ccc1O`: the growth was 28.7%.

Turning to `Fc1ccc(NCCS)cc1`, the growth is 88.9%.

For `O=[N+]([O-])c1ccc(C(Br)c2ccc([N+](=O)[O-])cc2)cc1`, the growth was 7.81% (active).

Turning to `NC(=S)Nc1ccc2c(c1)Cc1ccccc1-2`, the growth was 84.9%.

Regarding `Oc1cc(Cl)ccc1Cc1ccc(Cl)cc1O`, the growth is 59.1%.

Consider `O=[N+]([O-])/C(=C/c1ccccc1)c1ccccc1`, for which the growth was 88.5%.

Turning to `COc1cc([C@@H]2c3cc4c(cc3[C@H](OC3OC5COC(c6ccccc6)OC5C(O)C3O)[C@H]3COC(=O)[C@H]23)OCO4)cc(OC)c1OC` (stereo not given in full), the growth was -25.4% (active).

Regarding `CC(=O)Nc1ccc(C(=O)CCl)cc1`, the growth was -17.9% (active).

Consider `CC(CSc1n[nH]c(=S)s1)c1ccccc1` (stereo not given), for which the growth is 84.5%.

Turning to `O=[N+]([O-])c1ccc(C2N(Cc3ccc(Cl)cc3)CCN2Cc2ccc(Cl)cc2)cc1`, the growth was 64.8%.

Turning to `O=C(/C=C/C(Cl)(Cl)Cl)Nc1ccc(Cl)cc1`, the growth was 40.1%.

As to `COc1ccc(/C=C2/C(=O)ON=C2C)cc1`, the growth was 115%.

For the molecule `CC(C)(C)c1ccc(O)c(Br)c1`, the growth is 106%.

With `O/N=C1\c2ccccc2-c2ccc(F)cc21`, the growth is 91.2%.

With `Cc1cc(I)nc2ccccc12`, the growth was 107%.

For `CCC(C)(O)Cc1ccc(Cl)cc1` (stereo not given), the growth was 101%.

Consider `C/C(=N\NC(=S)N1CC2CCC(CC2)C1)c1ccccn1`, for which the growth was -10.1% (active).

Turning to `O=C1C=CC(=O)N1C1CCCCCCCCCCC1`, the growth was 5.7% (active).

`S=c1[nH]c2cc(Cl)ccc2s1`: the growth is 106%.

Consider `O=Nc1ccc2ccccc2c1O`, for which the growth is 60.1%.

For `COc1cc(OC)c(/C=C/c2c3ccccc3cc[n+]2C)c(OC)c1`, the growth was -18.2% (active).

As to `CC1(C)CCCC2=C1C(=O)N(SC(Cl)(Cl)Cl)C2=O`, the growth is 77.2%.

Consider `CC(C)=CCCC(C)C1=C(O)C(=O)C(C)=CC1=O` (stereo not given), for which the growth is -12.4% (active).

Take `Cc1c(O)ccc(SC#N)c1C`: the growth is 105%.

Consider `CN(Cc1ccccc1)c1ccc(SC#N)cc1`, for which the growth is -6.68% (active).

With `Cc1ccccc1N=C(N)Nc1ccccc1C` (tested in a mixture with another compound), the growth is 49.6%.
